# IL1B secr inh = qHTS for Inhibitors of Inflammasome Signaling: IL-1-beta AlphaLISA Primary Screen. AID 743279, 2014. activity change, % at 57.5 µM. THP-1 LPS/ATP IL-1B secretion, AlphaLISA, 16 h; hits give low values. 4.7% of 360,000 active; in the data active means activity change below about -50%; inconclusive means mostly about -30% to -49%; further: on the % scale 0 is the no-effect control and ±100 the full control effect
#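 THP-1 cells pretreated 1 hr with compounds (up to 57.5 uM final), then stimulated with LPS (250 ng/mL final) plus ATP (1.25 mM final); secreted IL-1B measured by AlphaLISA after 16 hr, decreased signal indicating inhibition.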
# TDP1 inh = qHTS Assay for Inhibitors of Tyrosyl-DNA Phosphodiesterase (TDP1); 0.28% of 350,000 active; recombinant TDP1, AlphaScreen DNA substrate cleavage; Tyrosyl-DNA phosphodiesterase 1 (Homo sapiens), Q9NUW8; AID 485290, 2010; Potency, µM (titrated, usually from 130 µM), for inactives: at the highest dose activity change, negative = inhibition, usual class: inhibitors; further: potency means the concentration at half of the fitted maximal effect; on the % scale 0 is the no-effect control and ±100 the full control effect; nearly all actives have a fitted effect of over 40% in size
# Target sequence (Q9NUW8 whole entry, looked up): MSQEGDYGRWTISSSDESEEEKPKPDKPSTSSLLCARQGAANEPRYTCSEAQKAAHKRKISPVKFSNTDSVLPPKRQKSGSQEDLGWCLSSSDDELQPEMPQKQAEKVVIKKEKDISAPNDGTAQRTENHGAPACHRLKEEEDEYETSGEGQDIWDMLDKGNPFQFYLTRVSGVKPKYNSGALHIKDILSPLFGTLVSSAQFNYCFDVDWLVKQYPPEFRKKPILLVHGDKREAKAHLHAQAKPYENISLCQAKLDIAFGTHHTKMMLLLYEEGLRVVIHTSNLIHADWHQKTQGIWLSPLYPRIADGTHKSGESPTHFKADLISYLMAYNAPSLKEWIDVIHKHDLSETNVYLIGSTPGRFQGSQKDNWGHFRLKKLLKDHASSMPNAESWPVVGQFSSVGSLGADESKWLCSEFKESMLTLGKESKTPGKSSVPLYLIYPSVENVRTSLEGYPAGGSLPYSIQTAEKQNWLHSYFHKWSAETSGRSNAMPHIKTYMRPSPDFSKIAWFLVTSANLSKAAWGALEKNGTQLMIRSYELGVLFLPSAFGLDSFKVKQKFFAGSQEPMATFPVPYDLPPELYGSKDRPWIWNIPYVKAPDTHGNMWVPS
#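 Enzyme-compound mixtures sat 15 min at room temperature, followed by a 5 min reaction with 15 nM final substrate and 10 min with AlphaScreen beads. Recombinant human Tdp1 was used at 1 nM final.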
# HepG2 viability = qHTS for Inhibitors of TGF-b: Cytotox Counterscreen. HepG2 CAGA-GFP viability, ATP luminescence, 18 h. Potency, µM (titrated, usually from 46.1 µM), for inactives: at the highest dose activity change, negative = cytotoxicity, most hits filed as cytotoxic. 0.76% of 410,000 active; further: potency means the concentration at half of the fitted maximal effect
#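 HepG2 CAGA-GFP cells (1000/well, DMEM with 1% FBS) received compound, then TGF-beta at 500 pg/mL final, and were incubated 18 hours at 37 degrees C. Viability was read by CellTiter-Glo luminescence. Media-only wells were set as complete cell-killing and DMSO as no toxicity.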
# TDP1 cell noCPT = qHTS for Inhibitors of human tyrosyl-DNA phosphodiesterase 1 (TDP1): qHTS in cells in absence of CPT; DT40 Tdp1-/- hTDP1 cells, no CPT, ATP luminescence, 48 h; Potency, µM (doses to about 46.2 µM), without a hit: top-dose activity change, negative = growth inhibition, usual class: inhibitors; AID 686978, 2013; 15% of 420,000 active; further: potency means the concentration at half of the fitted maximal effect; on the % scale 0 is the no-effect control and ±100 the full control effect; nearly all actives have a fitted effect of over 55% in size
#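 Growth kinetics read by CellTiter-Glo luminescence after ≥48 hr at 37 °C. Cells: DT40 Tdp1-/- stably carrying human TDP1, 400 per well, compound exposure in the absence of CPT (DMSO vehicle).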
# TGFb SMAD3 inh = qHTS for Inhibitors of TGF-b; HepG2 CAGA-GFP TGF-b/SMAD3 reporter, GFP fluorescence, 18 h; TGF-beta stimulated, 500 pg/mL final; Potency, µM (series often up to 46.1 µM), for the others: top-dose activity, negative = inhibition, actives largely listed as inhibitors; 1.2% of 410,000 active; further: potency means the concentration at half of the fitted maximal effect; on the % scale 0 is the no-effect control and ±100 the full control effect; nearly all actives have a fitted effect of over 65% in size
#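 Smad-responsive CAGA-GFP expression was quantified in HEPG2 cells exposed to compounds and 500 pg/mL final TGF-beta for 18 h at 37 degrees C; unstimulated wells defined full inhibition.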
# DT40 TDP1 CPT = qHTS for Inhibitors of human tyrosyl-DNA phosphodiesterase 1 (TDP1): qHTS in cells in presence of CPT | chicken DT40 Tdp1-/-;hTDP1 cells + 20 nM CPT, ATP luminescence, 48 h | Potency, µM (highest dose often 46.2 µM), without a hit: at the highest dose activity change, negative = growth inhibition, most hits filed as inhibitors | 12% of 420,000 active | AID 686979, 2013; further: potency means the concentration at half of the fitted maximal effect; on the % scale 0 is the no-effect control and ±100 the full control effect; nearly all actives have a fitted effect of over 55% in size
#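 Chicken DT40 Tdp1-/- cells stably complemented with human TDP1 were seeded at 400 cells/well in medium containing 20 nM camptothecin, exposed to pin-transferred compounds, and grown at 37 °C for at least 48 hr. Viability was read as ATP luminescence.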
# Numbers without * were called inactive; u = inconclusive; x = no result given; [ ] = dose if it differs, or a comment. Shown are actives, neighbours in structure and some others; about 18% of the full set was active somewhere. Unless noted, the call rests on the fitted dose curve; in most records, active means well fitted curve in the direction sought with a large enough effect; inconclusive means small, poorly fitted or top-dose-only effect, or another doubt; inactive means no such curve, though single readings can be large; an effect the other way counts as inactive or inconclusive.
SMILES,IL1B secr inh,TDP1 inh,HepG2 viability,TDP1 cell noCPT,TGFb SMAD3 inh,DT40 TDP1 CPT
COc1cc(=O)n2c(c1C(=O)N(C)Cc1nonc1C)CCN(Cc1cccc3ccccc13)CC2,x,x,x,u,x,25%[9.04 µM]
Cc1ccc(NC(=O)C(Cc2c[nH]c3ccccc23)NC(=O)OCC(C)C)cc1 (centres undefined),x,7%,-33%,23µM*,u,18µM*
O=C(CCC(=O)Nc1ccc(F)cc1)N/N=C/c1ccccc1O,150,3%,-31%,u,-12%,u
Cc1nc(SCC(=O)Nc2nnc(C(C)C)s2)n[nH]1,9,10%,-4%,6%,33%,21%
Cc1cc(C)c(NC(=O)Cn2c(=O)n(CCC(=O)N3CCc4ccccc4C3)c(=O)c3ccccc32)c(C)c1,x,6%,-25%,0.52µM*,-20%,13µM*
N=c1n(CCN2CCCCC2)c2ccccc2n1CC(O)COc1ccc(Cl)cc1Cl (centres undefined),x,x,10µM*,4.6µM*,7.1µM*,3.7µM*
Cc1csc(NC(=O)CSc2nc(C)nc3c2c(=O)n(C)c(=O)n3C)n1,24,2%,-28%,21µM*,-11%,u
CCOCCn1c(CN(C)Cc2ccccc2)nc2c1c(=O)n(C)c(=O)n2C,43,x,-17%,23µM*,11%,u
COc1ccc(CNS(=O)(=O)c2cc(C(=O)Nc3cc(Cl)cc(Cl)c3)ccc2F)cc1,x,10%,10µM*,u,7.1µM*,u
CCc1ccc(NC(=O)CC2C(=O)N(c3cccc(C)c3)C(=O)N2Cc2cccs2)cc1 (centres undefined),x,0%,-31%,21µM*,u,21µM*
CN(/N=C/c1ccc(N(C)C)cc1)C1=NS(=O)(=O)c2ccccc21,-12,x,15%,u,6%,4.1µM*
CC(=O)c1cccc(NC(=O)CSc2nc(N3CCCCC3)nc(N3CCCCC3)n2)c1,19,3%,-6%,26µM*,-4%,-1%
CC(C)(C)Cc1c(-c2ccco2)nc2ccc(Cl)cn12,34,x,-17%,-85%,u,26µM*
Oc1ccc(N2CCN(Cc3c(-c4ccccc4)nc4ccccn34)CC2)cc1,-12,19%,-9%,15µM*,-7%,u
Cc1ccc(NC2C(=O)NC(=O)NC2=O)cc1,13,x,-3%,-7%,-3%,-2%
Cc1ccc(CSCC(=O)Nc2cc(S(=O)(=O)N3CCOCC3)ccc2OCC(F)(F)F)cc1,12,x,-21%,-6%,-14%,u
NC(=S)NN=C1c2ccccc2-c2cc(Br)ccc21,-5,x,2%,3.7µM*,2.8µM*,5.2µM*
CC(C)Oc1ccc(CNC(=O)C2CCN(C(=O)c3sccc3-n3cccc3)CC2)cc1,x,4%,-5%,u,x,-18%
CC1CN(C(=O)CN(C)S(=O)(=O)c2ccc3ccccc3c2)CC(C)O1 (centres undefined),10,x,-14%,2%,13%,-24%
O=C(OCC(COC(=O)c1cccnc1)(COC(=O)c1cccnc1)COC(=O)c1cccnc1)c1cccnc1,x,x,x,-1%,x,5%
COc1ccc(C2c3[nH]c4ccc(OC)cc4c3CCN2C(=O)Nc2ccccc2)cc1 (centres undefined),x,8%,-23%,u,8.9µM*,23µM*
CCOc1ccccc1NC(=O)c1ccc(OCC)c([N+](=O)[O-])c1,3,6%,-11%,-29%,-2%,u
COc1ccc(CN(C)CC(=O)Nc2ccccc2C(F)(F)F)c(OC)c1,4,x,0%,-29%,-20%,8%
Cc1cc2oc(C(=O)N(Cc3ccco3)Cc3ccccc3Cl)c(C)c2cc1C,x,1%,-34%,15µM*,-22%,u
Cc1cccc(Nc2cc(C)nc3ccccc23)c1,-91*,1%,-4%,u,9%,-1%
SMILES,IL1B secr inh,TDP1 inh,HepG2 viability,TDP1 cell noCPT,TGFb SMAD3 inh,DT40 TDP1 CPT
CCOc1ccc(NC(=O)c2cc(S(=O)(=O)N3CCOCC3)cn2C)cc1,1,x,-15%,-1%,-5%,19%
O=C(CC(C(=O)O)c1ccc(F)cc1)c1ccc(Cl)cc1 (centres undefined),20,x,2%,-14%,2%,3%
CCOc1ccc(CNC(=O)c2ccc3c(c2)sc2nc(-c4ccc(OC)cc4)cn23)cc1,x,0%,2%,-18%,-11%,-3%
Cc1ccc(C)c(NC(=O)Cn2c(=O)n(Cc3ccc4c(c3)OCO4)c(=O)c3oc4ccccc4c32)c1,x,5%,-11%,2.9µM*,-27%,2.9µM*
COc1cccc(COCC(O)CN2CCC(C(N)=O)CC2)c1 (centres undefined),30,u,4%,-4%,u,17%
OC(CNCC1(N2CCCCC2)CCCCC1)COc1ccc(Cl)cc1Cl (centres undefined),-91*,-2%,-31%,15µM*,-19%,u
CS(=O)(=O)c1ccc(Cl)c(NC(=O)COC(=O)COc2ccc3c(c2)CCC3)c1,5,0%,9%,0%,0%,7%
CC(OC(=O)Cc1n[nH]c(=O)c2ccccc12)C(=O)N(C)c1ccccc1 (centres undefined),5,x,-34%,16µM*,-10%,8.2µM*
O=C(CCn1cccc(C(F)(F)F)c1=O)Nc1cccc(C(F)(F)F)c1,-13,-6%,1%,-19%,0%,-10%
Cc1ccc(C)c(C(=O)CSc2nnnn2-c2cccnc2)c1,-7,1%,-9%,16µM*,0%,-10%
CC1=N/C(=C\c2ccc([N+](=O)[O-])cc2)C(=O)N1c1ccc(Br)c(C)c1,-19,0%,-8%,5.8µM*,u,12µM*
CCNC(=S)N1CCN(c2nc(-c3ccc(F)cc3)cs2)CC1,-4,5%,-10%,u,-26%,u

# Screening data: PubChem BioAssay, National Center for Advancing Translational Sciences (NCATS)
